Screening data deposited in PubChem by National Center for Advancing Translational Sciences (NCATS).
In the library only some 5.9% were active in any assay of this set; here they are far more common.
TGFb inhibitor = TGF-b pathway inhibition. AID 588855. Potency, µM (series often up to 46.1 µM), actives largely listed as inhibitors. 410,000 compounds, 1.2% hits. HepG2 CAGA-GFP TGF-b/SMAD3 reporter, GFP fluorescence, 18 h; TGF-beta stimulated, 500 pg/mL final; note: nearly all actives have a fitted effect of over 65% in size
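Per well, imaged GFP fluorescence of HEPG2 CAGA-GFP cells gives the signal; cells get compound, then TGF-beta (500 pg/mL final), 18 h at 37 degrees C; %Activity versus -TGF-beta and +DMSO controls.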
KB-V1 cytotox = KB-V1 MDR subline cytotoxicity; KB-V1 MDR cells viability, CellTiter-Glo, 72 h; Potency, µM (doses to about 46.1 µM), usual class: cytotoxic; 400,000 compounds, 3.4% hits; note: nearly all actives have a fitted effect of over 60% in size
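Cytotoxicity via CellTiter-Glo luminescence after 72 h compound exposure at 37 degrees C. Cells: drug-selected KB-V1 line, DMEM phenol-red free plus 10% FBS. Compounds tested at multiple concentrations; normalized data fitted to concentration-effect curves.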
HepG2 viability = kills HepG2 cells in TGF-b inhibitor counter-screen | HepG2 CAGA-GFP viability, ATP luminescence, 18 h | 410,000 compounds, 0.76% hits | AID 588856 | Potency, µM (titrated, usually from 46.1 µM), most hits filed as cytotoxic
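CellTiter-Glo luminescence gave cytotoxicity after 18 hours at 37 degrees C. The cells were HepG2 CAGA-GFP in 1% FBS DMEM, stimulated with 500 pg/mL TGF-beta after compound addition. %Activity was normalised to no-cell wells (complete cell-killing) and DMSO (no toxicity), and curves were fitted and classified.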
KB-3-1 cytotox = KB-3-1 parental cell cytotoxicity | KB-3-1 viability, CellTiter-Glo ATP luminescence, 72 h | Potency, µM (highest dose often 46.1 µM), hits mostly cytotoxic | 400,000 compounds, 1.4% hits | AID 1347075; note: nearly all actives have a fitted effect of over 60% in size
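Parental KB-3-1 adenocarcinoma cells in phenol-red-free DMEM with 10% FBS were pin-treated with compounds at several concentrations, incubated 72 h at 37 °C, and viability read by CellTiter-Glo luminescence; concentration-effect curves were fitted after normalization.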
ATXN2 expr inh = inhibitors of ATXN2 expression; HEK-293 ATXN2-luciferase reporter, luminescence, 24 h; AID 1745845; 360,000 compounds, 0.72% hits; Potency, µM (titrated, usually from 57 µM), actives largely listed as inhibitors; note: nearly all actives have a fitted effect of over 55% in size
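ATXN2-luciferase reporter cells (luciferase flanked by upstream and downstream ATXN2 gene portions) were treated 24 h at 37 °C with compounds at up to 57 uM. SteadyGlo luminescence gave expression; GF-AFC fluorescence gave viability.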
S2 tox = reduces viability in counter-screen for ATXN expression inhibitors; S2 cells (HEK-293 line with an ATXN2-luciferase reporter) viability, CellTiter-Fluor protease fluorescence, 24 h; Potency, µM (highest dose often 56.7 µM), usual class: cytotoxic; 400,000 compounds, 0.49% hits; AID 651635; note: nearly all actives have a fitted effect of over 40% in size
Numbers stand for hits; – = inactive; ? = inconclusive; · = not tested or not shown. Calls come from the whole dose curve; as a rule, active = well fitted curve in the direction sought with a large enough effect; inconclusive = small, poorly fitted or top-dose-only effect, or another doubt; inactive = no such curve, though single readings can be large; an effect the other way counts as inactive or inconclusive.

SMILES	TGFb inhibitor	KB-V1 cytotox	HepG2 viability	KB-3-1 cytotox	ATXN2 expr inh	S2 tox
CCN1c2ccccc2-c2nc(SCC(=O)NCc3ccc(Cl)cc3)ncc2S1(=O)=O	–	–	–	–	–	?
Cc1ccc(Cc2c(C)nc3nc(SCC(=O)NCCC(C)C)nn3c2C)cc1	–	–	–	–	–	–
CC(=O)c1ccc(N2CCN(S(=O)(=O)c3ccc4c(c3)CC(C)N4C(C)=O)CC2)cc1 (stereo not given)	–	8.2µM	–	?	–	–
C/C=C(\C)C(=O)OC1[C@H](OC(C)=O)C2(CO)C(CC1(C)C)C1=CCC3C4(C)CCC(O[C@@H]5O[C@H](C(=O)O)[C@@H](O[C@@H]6O[C@H](CO)[C@@H](O)[C@H](O)[C@H]6O)[C@H](O)[C@H]5O[C@H]5O[C@H](CO)[C@@H](O)[C@H](O)[C@H]5O)[C@](C)(CO)C4CCC3(C)[C@]1(C)C[C@H]2O (stereo not given in full)	4.47µM	?	–	–	8.91µM	14.1µM
COc1ccccc1Cn1c(C)c(C(=O)NCc2ccc(C#N)cc2)sc1=O	–	16.4µM	–	–	–	–
COc1ccc(NC(=O)Cc2ccccc2)cn1	–	–	–	–	–	–
COc1ccc(Cl)cc1NC(=O)c1cccc([N+](=O)[O-])c1O	11µM	21µM	–	12µM	?	?
CCOc1ccc(NC(=O)CN(C)C(=O)c2ccc(COc3ccccc3)cc2)cc1OCC	?	9.2µM	–	–	–	–
c1ccc(-c2cc(-c3nn4c(-c5ccco5)nnc4s3)c3ccccc3n2)cc1	–	–	–	–	?	?
CCOC(=O)c1c(C)[nH]c(CCC(=O)Nc2cc(Cl)ccc2OC)c1C	?	·	–	·	·	·
CC(=O)N(C)c1ccc(OCC(O)Cn2c(C)nc3ccccc32)cc1 (stereo not given)	–	–	–	?	·	–
CCc1cccc(NC(=O)CSc2nc3ccccc3nc2N2CCCCC2)c1	–	·	–	·	·	·
COc1cc2c(cc1OC)C1=C(C#N)CC/C(=N\S(=O)(=O)c3cccc(Cl)c3)N1CC2	–	16µM	–	?	–	–
Cc1cccc(C(=O)N2CCCC(Nc3ccc(F)c(F)c3)C2)n1 (stereo not given)	–	–	7.1µM	–	–	–
O=C(N/N=C/c1ccc(-c2ccc([N+](=O)[O-])cc2)o1)c1cccnc1	–	–	–	–	–	·
COc1cc(/C=C/c2ccc3cccc(O)c3n2)cc(OC)c1OC	?	?	–	?	16µM	?
Cc1cc(C)cc(NC(=O)CCCc2nc(-c3ccco3)no2)c1	–	–	–	–	–	–
Cc1ncc(CO)c2c1Oc1nc(-c3ccccc3F)nc(SCC(=O)N(C)c3ccccc3)c1C2	?	?	–	–	?	18µM
CCCCOc1ccc(C(=O)CCN2CCOCC2)cc1	?	–	–	–	19µM	·
Cc1ccc(-c2nnc(Nc3ccc(CC(N)=O)cc3)c3ccccc23)cc1	13µM	–	–	–	–	–
CCCC(C)NC(=S)NC(=O)c1cc(S(=O)(=O)N2CCOCC2)ccc1C (stereo not given)	–	–	–	–	–	–
NC(c1csc(Nc2ccc(C(=O)NCCCO)cn2)n1)c1ccccc1Cl (stereo not given)	–	–	–	–	–	–
Cc1ccc(C(=O)/C=C\C(=O)c2ccc(C)cc2)cc1	?	–	–	–	–	–
Cc1cccc(-c2nc3scc(CCNS(=O)(=O)c4ccc5c(c4)OCCO5)n3n2)c1	?	·	–	·	·	·
COC(=O)[C@@H]1CCCN1Cc1ccc2c(c1)CN(Cc1cccn1-c1ccc(Cl)cn1)CCO2	·	·	·	·	·	–
SMILES	TGFb inhibitor	KB-V1 cytotox	HepG2 viability	KB-3-1 cytotox	ATXN2 expr inh	S2 tox
Cc1cccc(NC(=O)N2CCc3c(sc4c3CCCC4)C2c2ccc(F)cc2)c1 (stereo not given)	–	?	–	–	–	–
CCc1nnc(NC(=O)CSc2nnc(C)n2-c2ccc(C)cc2)s1	–	20.6µM	–	–	–	–
COCCN=c1scc(-c2ccco2)n1/N=C/c1ccc(O)c(O)c1O	–	?	–	–	–	–
COc1cccc(Nc2nnc(-c3cc4ccc(O)cc4oc3=O)s2)c1	·	·	–	·	·	·
O=c1cc(N2CCN(c3ccccc3Cl)CC2)[nH]c(=O)n1Cc1ccc(F)cc1	–	20.6µM	–	4.61µM	–	–
N#Cc1nc(-c2cccc3ccccc23)oc1NCCN1CCCCC1	–	–	22.4µM	?	–	–
COc1ccc2ccccc2c1/C=N/n1cnnc1	–	–	–	–	·	–
